Compounds with a hit are over-represented: about 19% of the library has one in this group of screens.
KB-3-1 cytotox: qHTS assay for MDR1-selective chemotherapeutics: Primary screen using the parental adenocarcinoma cell KB-3-1; 400,000 tested, 1.4% active; Potency, µM (series often up to 46.1 µM), actives largely listed as cytotoxic; AID 1347075, 2019; KB-3-1 viability, CellTiter-Glo ATP luminescence, 72 h; further: nearly all actives have a fitted effect of over 60% in size
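Screening of KB-3-1 cells (DMEM, 10% FBS, phenol-red free) ran from lowest to highest compound concentration; after 72 h at 37 °C viability was read luminescently and curves fitted.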
DT40 TDP1 CPT: qHTS for Inhibitors of human tyrosyl-DNA phosphodiesterase 1 (TDP1): qHTS in cells in presence of CPT | chicken DT40 Tdp1-/-;hTDP1 cells + 20 nM CPT, ATP luminescence, 48 h | Potency, µM (titrated, usually from 46.2 µM), inactives show at the top dose activity change, negative = growth inhibition, most hits filed as inhibitors | 420,000 tested, 12% active | AID 686979, 2013; further: nearly all actives have a fitted effect of over 55% in size
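Chicken DT40 Tdp1-/- cells complemented with human TDP1, 400 cells/well, exposed to compounds plus 20 nM camptothecin for at least 48 h at 37 C; viability read as ATP content by CellTiter-Glo luminescence.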
KB-V1 cytotox: qHTS assay for MDR1-selective chemotherapeutics: Primary screen using the drug-selected MDR subline cells KB-V1; AID 1347076, 2019; Potency, µM (doses to about 46.1 µM), most hits filed as cytotoxic; KB-V1 MDR cells viability, CellTiter-Glo, 72 h; 400,000 tested, 3.4% active; further: nearly all actives have a fitted effect of over 60% in size
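Cytotoxicity via CellTiter-Glo luminescence after 72 h compound exposure at 37 degrees C. Cells: drug-selected KB-V1 line, DMEM phenol-red free plus 10% FBS. Compounds tested at multiple concentrations; normalized data fitted to concentration-effect curves.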
DT40 TDP1 no CPT: qHTS for Inhibitors of human tyrosyl-DNA phosphodiesterase 1 (TDP1): qHTS in cells in absence of CPT. 420,000 tested, 15% active. Potency, µM (highest dose often 46.2 µM), without a hit: top-dose activity change, negative = growth inhibition, actives largely listed as inhibitors. AID 686978, 2013. DT40 Tdp1-/- hTDP1 cells, no CPT, ATP luminescence, 48 h; further: nearly all actives have a fitted effect of over 55% in size
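Cells were dispensed at 400 per well, compounds added by pin tool, plates incubated ≥48 hr at 37 °C, then CellTiter-Glo added for 30 min at room temperature before luminescence reading. Line: DT40 Tdp1-/- complemented with hTDP1; camptothecin omitted.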
HT1080 IDH1KD tx: qHTS for induction of synthetic lethality in tumor cells producing 2HG: qHTS for the HT-1080-IDH1KD cell line; HT-1080 IDH1 knockdown viability, ATP luminescence, 48 h; Potency, µM (series often up to 46.1 µM), for inactives: at the highest dose activity, negative = toxicity, most hits filed as cytotoxic; 360,000 tested, 2% active;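 further: 0% = DMSO wells and -100% = cell-free medium wells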
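Cytotoxicity counter-line: IDH1KD HT-1080, 48 h, CellTiter-Glo. Curves classed by r2, magnitude and activity.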
HT1080-NT tox: qHTS for induction of synthetic lethality in tumor cells producing 2HG: qHTS for the HT-1080-NT fibrosarcoma cell line | HT-1080-NT fibrosarcoma viability, CellTiter-Glo ATP luminescence, 48 h | Potency, µM (series often up to 46.1 µM), without a hit: at the highest dose activity, negative = less viability, actives largely listed as cytotoxic | 360,000 tested, 1.6% active | AID 686970, 2013;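 further: NT is the 2HG producing partner of a matched IDH1 knockdown line; 0% = DMSO-treated cells and -100% = media-only wells without cells; nearly all actives have a fitted effect of over 55% in size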
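Toxicity toward the 2HG-producing NT line was scored as %Activity, normalised to DMSO and no-cell wells, from CellTiter-Glo luminescence after 48 hours' treatment.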
* = called active by the depositor; i = inactive; ? = inconclusive; · = no result shown. The call rests on the fitted dose curve; in most records, active means well fitted curve in the direction sought with a large enough effect; inconclusive means small, poorly fitted or top-dose-only effect, or another doubt; inactive means no such curve, though single readings can be large; an effect the other way counts as inactive or inconclusive. Unless noted, on the % scale 0 is the no-effect control and ±100 the full control effect; potency means the concentration at half of the fitted maximal effect.

SMILES	KB-3-1 cytotox	DT40 TDP1 CPT	KB-V1 cytotox	DT40 TDP1 no CPT	HT1080 IDH1KD tx	HT1080-NT tox
CN(CCOc1ccccc1)Cc1ccccc1	i	?	i	-26%	1%	22%
CN(Cc1ccccc1)C(=O)c1ccco1	i	-17%	i	8%	0%	-1%
COc1cc(C(C[N+](=O)[O-])c2c(N)n(C)c(=O)n(C)c2=O)ccc1O (centres undefined)	?	6.5µM*	?	6.5µM*	21µM*	?
CCOC(=O)CN1C(=O)S/C(=C/c2ccc(N3CCCCC3)o2)C1=O	i	-22%	i	-12%	17%	27%
Cc1ccc(-c2csc(NC(=O)CSc3nc(C)cs3)n2)cc1	i	?	i	16µM*	-4%	2%
Cc1oc2ncn(C)c(=O)c2c1C(=O)NCCCN(Cc1ccccc1)C(C)C	i	8%	i	3%	·	·
COc1cccc(CN(C)C(=O)c2ccc(S(=O)(=O)Nc3ccccc3C)cc2)c1OC	i	-27%	i	-46%	-17%	-14%
Cc1ccc(C)c(N2CCN(C(=O)CCC(=O)Nc3ccc4nc(N5CCCCC5)cc(C)c4c3)CC2)c1	i	12µM*	i	12µM*	·	·
CCc1cccc(NC(=O)Cn2c(=O)n(-c3cccc(Cl)c3)c(=O)c3c2c2cc(C)ccc2n3C)c1	i	-9%	i	-17%	·	·
COc1cc2cc[n+]3cc4c(OC)c(OC)ccc4cc3c2cc1OC	·	2.3µM*	·	2.9µM*	·	·
CC(CCc1ccc(O)cc1)NC(c1ccccc1)c1ccc(Cl)cc1 (centres undefined)	i	?	i	?	7.3µM*	10µM*
COc1ccc(-c2nnc(SCC(=O)Nc3c(C)cccc3C)nc2-c2ccc(OC)cc2)cc1	?	?	i	1.8µM*	·	·
CC(=O)c1ccc(OCCn2c(SCC(=O)O)nc3ccccc32)cc1	i	4%	i	18%	2%	1%
COc1ccc(C(=O)OCC(=O)c2ccc(CNC(C)=O)s2)cc1	i	-9%	i	-17%	-3%	-2%
COc1ccc(OCCn2cc(C=O)c3ccccc32)cc1	i	?	i	?	-7%	-12%
CCC(=O)N1CCc2cc(Br)cc(S(=O)(=O)N3CCC(C(=O)N(CC)CC)CC3)c21	i	0%	i	?	·	·
COC(=O)[C@H]1C[C@H](OC(=O)NCc2ccccc2F)[C@@]2(O)CN(S(=O)(=O)c3ccc(C)cc3)CC2[C@H]1C(=O)OC (some centres undefined)	i	?	?	23µM*	1%	2%
CCOc1ccc(C(=O)Nc2ccc(S(=O)(=O)Nc3nc(C)cc(C)n3)cc2)cc1OC	·	-28%	·	-20%	·	·
O=C(Nc1ccc2c(c1)OCCO2)C1CCN(S(=O)(=O)c2cccs2)CC1	i	-6%	15µM*	?	22%	-1%
O=c1c2cnn(-c3ccccc3)c2nc(-c2cccs2)n1-c1ccc(Cl)cc1	i	0.46µM*	i	0.58µM*	4%	2%
